PfHsp90 yeast 2: growth inhibition of PfHsp90-expressing yeast, primary screen, antimalarial PfHsp90 inhibitor project, S. cerevisiae, BacTiter-Glo luminescence, single point, set 2 | BacTiter-Glo ATP, 48 h; yeast lacking PDR1 and PDR3 efflux regulators | inhibition, % at 9.4 µM | hit rate 0.32% among 310,000;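 active = every replicate shows inhibition above about 80%, whatever the replicate mean, limit read from the data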;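 also: 0% = DMSO neutral controls and 100% = 20 µM radicicol positive controls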
SKKanGAS inh: S. pyogenes SKKanGAS growth inhibitors in kanamycin, primary screen, streptokinase expression inhibitor project, SKKanGAS strain, BacTiter-Glo luminescence; inhibition, % at 7.5 µM; AID 1662, 2009; 6 h; hit rate 1.3% among 300,000;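 active = mean replicate score, as percent of positive control median, at least 50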;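 also: strain carries kanamycin resistance gene driven by streptokinase promoter and grows in 40 µg/ml kanamycin; loss of luminescence reflects streptokinase promoter inhibition or plain growth inhibition; 0% = median of DMSO wells and 100% = positive control at its reference dose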
TIM10 inh: growth inhibitors of isogenic TIM10 control yeast, primary screen, counter-screen for tim10-1 yeast inhibitor project, luminescence, uHTS; S. cerevisiae TIM10 strain growth, BacTiter-Glo luminescence, 24 h; inhibition, % at 10 µM; hit rate 1.4% among 330,000; AID 463195, 2010;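 active = inhibition of 40% or more at the single tested concentration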;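 also: wild-type TIM10 isogenic control strain grown at permissive 25 °C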
tim10-1 inh: growth inhibitors of tim10-1 mutant yeast, primary screen, luminescence, uHTS | hit rate 2.2% among 330,000 | inhibition, % at 20 µM | S. cerevisiae tim10-1 ts strain growth, BacTiter-Glo, 24 h;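 active = inhibition of at least 40%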;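 also: mutant grown at 25 °C; 0% = DMSO wells with yeast and 100% = wells holding no yeast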
NLRP3 yeast inh: NALP3 inflammasome inhibitors in reconstituted yeast, primary screen, luminescence, uHTS. AID 2825, 2010. inhibition, % at 10 µM. hit rate 0.39% among 330,000. Yeast reconstituted NLRP3/ASC/caspase-1, beta-gal luminescence, 24 h;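 active = inhibition of 50% or more; inactive = inhibition below 50%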;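 also: plate controls were induced DMSO wells for no effect and uninduced yeast grown without galactose for full effect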
tim23-1 inh: growth inhibitors of tim23-1 mutant yeast, primary screen, luminescence, uHTS; inhibition, % at 20 µM; S. cerevisiae tim23-1 growth, BacTiter-Glo luminescence, 24 h; hit rate 1.3% among 330,000;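 active = growth inhibition of the mutant yeast at or above 50%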;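 also: temperature-sensitive mutant grown at 25 °C; plate controls were DMSO-treated mutant yeast for no effect and medium wells lacking yeast for full effect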
tim10-1 confirm: growth inhibitors of tim10-1 mutant yeast, confirmation, single concentration, luminescence, S. cerevisiae | inhibition, % at 20 µM | S. cerevisiae tim10-1 ts strain growth, BacTiter-Glo, 24 h | AID 463213, 2010 | hit rate 56% among 7,400 | shares compounds with tim10-1 inh;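 active = inhibition of yeast growth at or above a set limit in either of two repeat tests at 20 µM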;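 also: tim10-1 mutant grown at permissive 25 °C to find synthetic lethal compounds; 0% = DMSO yeast wells and 100% = medium wells without yeast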
* marks the source's active call; other numbers are inactive results; ? = inconclusive; · = not tested or not shown. Most compounds without a hit are left out; they make up all but 4.6% or so of the library.

SMILES	PfHsp90 yeast 2	SKKanGAS inh	TIM10 inh	tim10-1 inh	NLRP3 yeast inh	tim23-1 inh	tim10-1 confirm
COc1cc(/C=C(/C#N)C(=O)Nc2ccccc2)c(Br)cc1OCc1ccc(C(=O)O)cc1	-32	-1	31	43*	-55	42	40*
COCCN1Cc2cccc(C(=O)Nc3ccc(C)cc3)c2C1=O	2	11	17	43*	13	23	28
CCOc1ncccc1C(=O)N1CCN(S(=O)(=O)c2ccc3c(c2)OCCO3)CC1	·	·	-3	13	-3	4	·
O=C1NC(=O)/C(=C\c2ccccc2Oc2ccc(F)c(F)c2)S1	·	37	19	45*	-83	28	32*
COc1cccc2sc3ccc(C#CC4(O)CCCCC4)cc3c(=O)c12	-4	36	25	41*	-5	50	21
O=c1cc(-c2ccccc2)[nH]n1-c1ccccc1	22	·	·	·	·	·	·
O=C(O)CC(NS(=O)(=O)Cc1ccccc1)c1cccc([N+](=O)[O-])c1 (configuration not stated)	-4	5	-4	3	13	3	·
O=C1CCCN1CCC12CC3CC(CC(C3)C1)C2	·	-10	12	41*	28	34	5
COc1cc2cc(CN(Cc3cccnc3)C(=O)Nc3ccccc3F)c(=O)[nH]c2cc1OC	7	6	10	1	13	7	·
COc1cc(-c2nnc(COC(=O)CSc3cc(C)c4ccccc4n3)o2)cc(OC)c1OC	63	-24	6	40*	5	18	17
CCOc1ccccc1-n1nnnc1SC(C)C(=O)OC (configuration not stated)	·	0	-3	21	-8	16	·
O=C(N=C1N=C2C=CC=CN2Cc2ccccc21)c1ccc(S(=O)(=O)N2CCOCC2)cc1	-8	1	29	27	18	26	·
COc1ccc(C2C(=O)N(CCc3ccccc3)CC(=O)N2C2CCCC2)cc1 (configuration not stated)	8	-5	16	44*	7	33	29*
Cc1ccccc1Nc1nc(N)nc(CSc2nc3ccccc3s2)n1	-2	3	16	-3	19	19	·
O=C(CNC(=O)c1ccccc1F)NCCc1ccc(Cl)cc1Cl	7	3	7	-3	12	18	·
CC12CCC(C(=O)N(CC(=O)O)C1=O)C2(C)C (configuration not stated)	0	3	8	-11	12	-1	·
Cc1cc(C)n(-c2ccn(Cc3ccc(Cl)cc3Cl)c(=O)n2)n1	·	-7	16	40*	-1	43	28
CCn1c(-c2cc(Br)cc(OC)c2O)nc2cc(S(=O)(=O)N(C)C)ccc21	·	-1	19	43*	-7	17	16
C(=N\c1nccs1)/c1cccnc1	2	-2	-9	12	5	20	·
O=C(Nc1ccccc1)c1cc(Cl)nc2ccccc12	12	-7	4	17	2	23	·
NS(=O)(=O)c1ccc(CCNCc2ccccc2OCc2ccc(F)cc2)cc1	-6	-1	-13	15	5	6	·
CCCCCCCCCCOC(=O)Cn1c(COc2ccccc2C)[n+](C)c2ccccc21	?	83*	25	70*	30	-18	-63
Cc1ccnc(SCc2cc(=O)c(OC(=O)c3ccc(Br)o3)co2)n1	10	-7	37	46*	1	38	29*
CCCOc1ccc(C(=O)NCC2OCCc3ccccc32)cc1OC (configuration not stated)	-15	-6	2	17	26	16	·
O=C(/C=C/c1c(F)cccc1Cl)Nc1ncccn1	-1	2	14	13	13	23	·
SMILES	PfHsp90 yeast 2	SKKanGAS inh	TIM10 inh	tim10-1 inh	NLRP3 yeast inh	tim23-1 inh	tim10-1 confirm
O=C(Nc1ccc(Cl)cc1)[C@@H]1[C@@H]2C(=O)N(c3ccc(Cl)cc3Cl)C(=O)[C@@H]2[C@H]2C=CC=NN21	·	9	14	45*	-9	31	27
CC(=O)c1c(C)[nH]c(C(=O)Nc2nc(-c3ccccc3)c(C)s2)c1C	-6	5	22	43*	16	26	28
Cc1ccc(C(=O)COC(=O)c2cccs2)cc1	71	6	-9	17	25	5	·
Cc1ccc(N=CC2=C(O)CC(C)(C)CC2=O)nc1	-30	-2	-3	8	10	1	·
O=C(c1ccc(-c2ccccc2Cl)o1)N1CCN(c2ccccc2O)CC1	-20	-2	16	44*	12	48	28
CSc1ccccc1OCc1cc(C(=O)N2CCN(c3ncccn3)CC2)no1	-5	18	33	46*	16	45	29
Brc1ccc(-c2ccc(/C=N/Nc3nncc(-c4ccccc4)n3)o2)cc1	-20	5	-12	12	-3	-3	·
O=c1c2cn[nH]c2nc(SCc2ccccc2F)n1-c1ccc(Br)cc1	-17	5	23	42*	8	39	23
S=C(Nc1ccc2[nH]ccc2c1)NC1CCCCC1	18	-1	35	42*	18	24	8
CC(C)CN(CC(C)C)C(=S)Nc1ccc(Cl)cc1	11	1	37	55*	1	44	47*
CCN1C(=O)[C@H]2[C@H]3CN=C(SCc4ccc(C)cc4)N3[C@@](CC)(C(=O)OC)[C@H]2C1=O	1	·	-20	14	·	31	·
COc1ccc(-c2cnn3c4c(c(C)nc23)CCN4C(C)C)cc1OC	23	1	15	43*	13	-2	25
COc1ccccc1-n1cc2c([N+](=O)[O-])cc([N+](=O)[O-])cc2n1	4	11	31	49*	18	45	38*
Cc1nonc1C(=O)N/N=C/c1ccc(O)cc1O	5	29	23	46*	6	36	22

Source: PubChem
